# Several values for one entry are separate records, joined by “and”; a condition that tells them apart may be missing. Equal values may be shown once. Screen size: about 390,000 compounds; about 4,000 (1%) were called active. Inconclusive results (about 4%) are left out. Calls follow the shape of the dose curve; as a rule, active = well fitted inhibition curve with a large enough effect; inconclusive = small, poorly fitted or top-dose-only effect; inactive = no such curve, though single readings can be large or run the other way. Shown is part of a subset that was picked to be rich in actives.
# Molecular target: Thioredoxin reductase 1, cytoplasmic (Rattus norvegicus) (UniProt O89049)
# Sequence (O89049 whole entry, looked up): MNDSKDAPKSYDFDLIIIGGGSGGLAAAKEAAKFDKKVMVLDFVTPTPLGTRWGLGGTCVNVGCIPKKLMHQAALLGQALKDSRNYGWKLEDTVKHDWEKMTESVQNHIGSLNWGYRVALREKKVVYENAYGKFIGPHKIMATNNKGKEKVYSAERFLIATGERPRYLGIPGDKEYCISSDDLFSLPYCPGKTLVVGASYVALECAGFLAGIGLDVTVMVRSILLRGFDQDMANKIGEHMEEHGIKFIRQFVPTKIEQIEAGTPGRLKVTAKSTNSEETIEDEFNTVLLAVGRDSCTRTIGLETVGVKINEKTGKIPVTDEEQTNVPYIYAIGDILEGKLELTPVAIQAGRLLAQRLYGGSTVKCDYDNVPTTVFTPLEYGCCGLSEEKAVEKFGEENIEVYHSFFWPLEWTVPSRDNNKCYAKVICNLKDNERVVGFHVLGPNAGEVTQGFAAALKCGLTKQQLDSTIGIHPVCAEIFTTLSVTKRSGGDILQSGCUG
# Assay: qHTS Assay for Inhibitors of Mammalian Selenoprotein Thioredoxin Reductase 1 (TrxR1): qHTS; also: nearly all actives have a fitted effect of over 65% in size
# Conditions: recombinant rTrxR1, NADPH fluorescence consumption, selenite substrate; series mostly up to 114 µM; activity change, negative = inhibition: at the top concentration
# Excerpt: The selenoprotein thioredoxin reductase (TrxR; EC 1.8.1.9) is a FAD containing homodimeric pyridine nucleotide-disulfide oxidoreductase with many cellular roles. Together with NADPH and its prime substrate thioredoxin (Trx), the enzyme forms the core of the Trx system. The mammalian Trx system exerts a wide spectrum of functions including redox regulation, antioxidant defense, regulation of transcription factors as well as support of cell growth and replication. Many of these functions involve the reduction of Trx, which may subsequently reduce a number of different substrates including ribonucleotide reductase, peroxiredoxins or NFkB. Mammalian TrxR itself also has a broad substrate specificity, reducing both protein and non-protein substrates, including low molecular weight compounds such as dehydroascorbate, lipoic acid, ubiquinone, and juglone. In addition, several drugs in clinical use for anticancer treatment are indeed known to target TrxR1.
# This BioAssay is a validation of an NADPH fluorescence-based, dual-purpose qHTS rTrxR1 assay designed to find potential inhibitors and substrates of rTrxR1. For this particular BioAssay, actives are potential inhibitors. See related BioAssay for substrate data deposition.
# NIH Molecular Libraries Probe Production Network [MLPCN]
# NIH Chemical Genomics Center [NCGC]
# Assay Provider: Elias Arner, Karolinska Institute
# Assay protocol: 2 uL of reagents (buffer in column 4 as negative control and 90 nM rTrxR1 in columns 1-3 and 5-48) were dispensed into Greiner black solid-bottom 1,536-well assay plates, followed by 1 uL of NADPH (400 uM final concentration) to each well. The plates were centrifuged at 1000 rpm for 15 seconds and subsequently incubated for 5 min at room temperature (~22 deg C) to allow for rTrxR1 reduction. Compounds (23 nL) were then transferred via Kalypsys pin tool equipped with 1536-pin array (10 nL slotted pins, V&P Scientific, San Diego, CA). In addition, a duplicate 2-fold serial dilution of the control compounds auranofin, a known gold-based TrxR1 inhibitor, and juglone (5-hydroxy-1,4-naphthoquinone), a natural TrxR1 substrate, were pin-transferred to columns 2 and 3, respectively. After incubation for 15 min at room temperature (~22 deg C), 1 uL of selenite (400 uM final concentration) were dispensed to each well. The plate was immediately transferred to a ViewLux high-throughput CCD imager (PerkinElmer), wherein kinetic measurements of NADPH fluorescence (Ex 340 nm, Em 450 nm) were acquired (8 minute kinetic read, see Table 1). Read 1 was utilized to assess the capacity of a compound to serve as an rTrxR1 substrate, i.e. a decrease in NADPH fluorescence compared to the no-compound background is an indication of a substrate behavior for that particular compound. For inhibitory activity of a compound, delta values, computed as the difference in fluorescence intensity between the first and last reads of an 8-minute time kinetic window, were used. All reagents were diluted in an assay buffer consisting of 50 mM Tris-HCl, pH 7.5, 2 mM EDTA, and 0.01% Tween-20.
# Throughout the screen, reagent bottle and all liquid lines were made light-tight to minimize reagent degradation. All screening operations were performed on a fully integrated robotic system (Kalypsys, San Diego, CA) containing one RX-130 and two RX-90 anthropomorphic robotic arms (Staubli, Duncan, SC). Library plates were screened starting from the lowest and proceeding to the highest concentration, and a 'double-pinning' step of the highest concentration was required to access higher concentrations of compounds. Vehicle-only plates, with DMSO being pin-transferred to the columns 5-48, were inserted uniformly at the beginning and the end of each library in order to monitor and record any shifts in the background, which can be affected by reagent dispensers or loss in enzyme activity over time. […]
# % is scaled to controls: 0 for no effect and ±100 for the full control effect; potency is read from the fitted curve at half-maximal effect.
Structure (SMILES),"activity change, negative = inhibition",Potency
CC(=O)NBr,–,inactive
Cc1ccnc(-n2c(C)cc(/C=C3\C(=O)NC(=S)N(C)C3=O)c2C)c1,–,35.5 µM (active)
O=P1(Oc2ccccc2)CC(O)C(O)C(COCc2ccccc2)O1 (centres undefined),14.5% (inactive),–
OCC#CC[N+]1(CC#Cc2ccccc2)CCCC1,-2.45% (inactive),–
O=C(O)/C=C/c1ccc2c(c1)OCO2,3.16% (inactive),–
CC(=O)Cc1ccc(OC(C)C)cc1,-10.4% [at 57.1 µM] (inactive),–
COC1=C[C@@H]2[C@@H]3Cc4ccc(OC)c(O)c4[C@]2(CCN3C)CC1=O,-6.63% (inactive),–
Cc1ccccc1NC(=O)COC(=O)c1cc(C)n(C2CC2)c1C,-13.9% (inactive),–
COC(=O)C1=C(c2ccc(F)cc2OCc2ccccc2)C[C@@H]2CC[C@H]1N2C(=O)NCc1ccc(Cl)cc1,18.9% (inactive),–
O=C(O)C1CSC(c2cccnc2)N1 (centres undefined),23.3% [at 57.1 µM] (inactive),–
Cn1cc(/C=C/c2nc3ccccc3c(=O)n2-c2ccccc2)c2ccccc21,-11.5% (inactive),–
CN(C)CCCN=Cc1c(O)n(Cc2ccco2)c(=O)[nH]c1=O,40% [at 57.1 µM] (inactive),–
O=C(CN1CCCC1=O)NCCc1ccccc1,14.9% (inactive),–
COCCNC(=O)CN1C2CCC1CC(O)(c1cccnc1)C2 (centres undefined),8.33% [at 57.1 µM] (inactive),–
COC(=O)C1=C(c2ccc(C(C)=O)cc2)C[C@@H]2CC[C@H]1N2C(=O)NCCNC(C)=O,17.4% [at 57.1 µM] (inactive),–
C[C@@H]1C[C@@H]2O[C@H]2/C=C\C=C\C(=O)Cc2c(Cl)c(O)cc(O)c2C(=O)O1,–,12.6 µM (active)
COc1ccc(-c2nc(CS(=O)CC(=O)N3CCC4(CC3)OCCO4)c(C)o2)cc1 (centres undefined),–,7.08 µM (active)
O=C1NC(=O)N(c2ccccc2)C(=O)/C1=C/c1ccc([N+](=O)[O-])s1,–,22.4 µM (active)
COc1cc(Cl)ccc1Nc1ncc(C(=O)N2CCN(c3ccccc3OC)CC2)c2ccccc12,107% (inactive),–
COc1ccc(NC(=O)c2cn(CCC#N)nc2-c2ccc([N+](=O)[O-])cc2)cc1,13.3% [at 57.1 µM] (inactive),–
C=CCN1CCC23c4c5ccc(O)c4O[C@H]2C(=O)CC[C@@]3(O)C1C5 (some centres undefined),–,inactive
CN(C)CC1Oc2ccccc2OC1(O)c1ccccc1 (centres undefined),–,0.398 µM (active)
CO[C@H]1[C@@H](O)[C@@H](C)O[C@H](O[C@H]2[C@H](Oc3cccc4c(O)c5c(=O)oc6ccc(C)c7c(=O)oc(c34)c5c67)O[C@H](C)[C@H](O)[C@@H]2O)[C@@H]1O,3.86% (inactive),–
O=C1CC(=O)N(Cc2ccccc2)C(=O)N1CCCCCCN1C(=O)CC(=O)N(Cc2ccccc2)C1=O,–,2.82 µM (active)
COc1ccc2[nH]c3c(c2c1)CCN[C@H]3C,-25.8% (inactive),–
CC[C@H]1CC2CN3CCc4c([nH]c5ccccc45)C(C(=O)OC)(C2)C13 (some centres undefined),12.3% (inactive),–
CCOc1ccc(CN(CCCl)CCCl)cc1C(=O)OC,–,15.8 µM (active)

Structure (SMILES),"activity change, negative = inhibition",Potency
CC(C)(C)c1ccc(CN2C(=O)CN=C(c3ccccc3)c3ccccc32)cc1,1.72% (inactive),–
Cc1cc(C=C2C(=O)NC(=O)NC2=O)c(C)n1-c1ccncc1,-45.2% (inactive),–
COc1ccccc1N=Nc1c(O)[nH]c(=S)[nH]c1=O,-6.81% [at 57.1 µM] (inactive),–
CCC1(C)CC(=O)NC1=O (centres undefined),–,inactive
O=C(Cn1c(=O)n(CC2CS2)c2ccccc21)N1CCCCC1 (centres undefined),10.1% [at 57.1 µM] (inactive),–
CCC(C)n1c(O)c(/C=N/Nc2nc3c(c(=O)n(C)c(=O)n3C)n2C)c(=O)[nH]c1=S (centres undefined),12% [at 11.4 µM] (inactive),–
Cc1ncsc1CCCl,-10.7% [at 57.1 µM] (inactive),–
CCN1C(=O)C(=Cc2c(C)n(CC(=O)NCC3CCCO3)c3ccccc23)C(=O)N(CC)C1=S (centres undefined),–,11.2 µM (active)
CC1CCC(N(C)C2CCN(C)CC2)CC1 (centres undefined),-4.72% (inactive),–
O=c1[nH]c(O)c(C=Nc2cc(F)cc(F)c2)c(=O)[nH]1,5.27% (inactive),–
CCCCN1C2CCC1CC(OC(c1ccc(F)cc1)c1ccc(F)cc1)C2 (centres undefined),3.2% (inactive),–
C=CCN1C(=O)NC(=O)/C(=C/c2ccc(OCC(=O)Nc3ccc(C)cc3)cc2)C1=O,–,20 µM (active)
O=C(COC(=O)Cc1ccccc1)Nc1ccc(F)cc1,18.2% (inactive),–
CCOc1ccc(C2SCC(=O)Nc3c2c(C)nn3C2CCOC(C)(C)C2)cc1 (centres undefined),-18% (inactive),–
N#Cc1c(Cl)c(Cl)c(Cl)c(C#N)c1Cl,–,0.282 µM (active)
CCNc1nc2[nH]c(=O)c3c(c2s1)OC(N)=C(C#N)C3c1cccs1 (centres undefined),-8.85% (inactive),–
Cc1ccc(Cn2c(C)c3cnn(CC(=O)N4CCC5(CC4)OCCO5)c(=O)c3c2C)cc1,-10.4% (inactive),–
COc1ccc(OC)c(NC(=O)Cn2c(=O)oc3ccccc32)c1,25.1% (inactive),–
CC[C@H]1CN2CCc3cc(OC)c(OC)cc3[C@@H]2C[C@@H]1C[C@H]1NCCc2cc(OC)c(OC)cc21,–,inactive
CCC(=NCc1ccco1)c1c(O)n(Cc2ccccc2)c(=O)[nH]c1=O,–,14.1 µM (active)
CCCCn1c(O)c(C(CC)=NCc2ccco2)c(=O)[nH]c1=O,-10.3% (inactive),–
c1cncc(CNCCc2c[nH]c3ccccc23)c1,13% (inactive),–
C[N+]1(C)CCOC(O)(c2ccc(-c3ccc(C4(O)C[N+](C)(C)CCO4)cc3)cc2)C1 (centres undefined),–,inactive
O=C1NC(=O)C(Cc2ccccc2)C(=O)N1,-9.71% [at 2.29 µM] (inactive),–
COCc1cc(OC(=O)N(C)C)nc(-c2ccc(C)c(Cl)c2)n1,-11.1% (inactive),–
CCCCCCN=C(CC)c1c(O)n(CCCC)c(=O)[nH]c1=O,4.26% [at 57.1 µM] (inactive),–
CCOC(=O)c1ncn2c1[C@@H]1CCCN1C(=O)c1cc(OC)ccc1-2,–,inactive

Structure (SMILES),"activity change, negative = inhibition",Potency
CCC(=O)c1ccc(OCC(=O)N2CCN(CC(=O)Nc3ccc(C)cc3)CC2)cc1,8.72% (inactive),–
Cc1cccc(Cn2cccc(C(=O)Nc3ccc4c(c3)OCCO4)c2=O)c1,8.05% [at 57.1 µM] (inactive),–
CCOc1ccc(-c2cc(C)n3nc(C(=O)Nc4ccc(C)c(C)c4)cc3n2)cc1,47.3% (inactive),–
CC(=O)c1c(O)c(C)c(O)c(Cc2c(O)c3c(c(C(=O)/C=C/c4ccccc4)c2O)OC(C)(C)C=C3)c1O,–,28.2 µM (active) and 11.2 µM (active)
COc1ccc(S(=O)(=O)NCc2ccc(C(=O)N3CCC4(CC3)OCCO4)cc2)cc1,-0.636% (inactive),–
Cc1ccc(-n2c(C)cc(/C=C3\C(=O)NC(=O)N(C)C3=O)c2C)cc1C,-0.889% (inactive),–
CC(=O)Nc1ccc(C(=O)C(Cc2ccccc2)N(C)C)cc1 (centres undefined),-9.89% (inactive),–
COc1ccc(NC(=O)N2CCC3(CC2)OCCO3)c(OC)c1,11.5% (inactive),–
COc1cc([C@@H]2c3cc4c(cc3[C@H](OC(C)=O)[C@H]3COC(=O)[C@H]23)OCO4)cc(OC)c1OC,-1.87% (inactive),–
C=CCN(CC=C)C(=O)Nc1ccc(OCC)cc1,11.4% [at 57.1 µM] (inactive),–
CCOP(=O)(OCC)C(NC(=O)c1ccc(OC)cc1)C(Cl)(Cl)Cl (centres undefined),16.1% (inactive),–
COc1ccc(-n2c(-c3ccccc3)nc3ccccc3c2=O)cc1,11.3% (inactive),–
CC(=O)c1ccc(OC(NC(=O)Cc2ccccc2)C(Cl)(Cl)Cl)cc1 (centres undefined),–,10 µM (active)
c1ccc(CCNC2CCCCCC2)cc1,8.58% (inactive),–
O=c1c2ccccc2nc(/C=C/c2ccco2)n1-c1ccccc1O,–,15.8 µM (active)
CCN(CC)CCOC(=O)c1cc2cc(COC)ccc2o1,14.1% [at 57.1 µM] (inactive),–
Cc1ccc2c(c1)=C/C(=C\c1c(O)[nH]c(=O)[nH]c1=O)C(=O)N=2,–,10 µM (active)
O=c1c2ccccc2nc(/C=C/c2ccc(F)cc2)n1-c1ccccc1O,9.77% [at 57.1 µM] (inactive),–
ClCCN(CCCl)c1ccc(C=Nc2ccc(/C=C/c3ccnc4ccccc34)cc2)cc1,-2.65% (inactive),–
O=C(O)C1C2CCC(O2)C1C(=O)O (centres undefined),-1.83% (inactive),–
O=[N+]([O-])c1ccc(Cl)c(Cl)c1,6.58% (inactive),–
CC(C)c1c(CN(C)C(C)Cc2ccccc2)n(C)n(-c2ccccc2)c1=O (centres undefined),-6.1% (inactive),–
COC(=O)C1=C(c2cc3ccccc3s2)C[C@@H]2CC[C@H]1N2C(=O)NCCO,2.91% [at 57.1 µM] (inactive),–
CC1=CC(=Cc2sc3ccccc3[n+]2C)C=C(C)O1,-17.2% (inactive),–
O=C1N=c2ccccc2=C/C1=C\c1c(O)[nH]c(=S)[nH]c1=O,–,17.8 µM (active)

# Reference: PubChem BioAssay AID588453 (National Center for Advancing Translational Sciences (NCATS), 2011)
